Test results from PubChem BioAssay AID463190 (Sanford-Burnham Center for Chemical Genomics, 2010).
The campaign covered roughly 330,000 compounds. About 7,300 (2.2%) were called active. For the sample, actives were picked, then their nearest neighbours and some compounds at random. Unmarked numbers belong to inactive results.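 The calls were made as follows: active = inhibition of at least 40%; inactive = the rest.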

Assay: growth inhibition of tim10-1 ts yeast – luminescence, uHTS, primary screen (AID 463190);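 also: mutant grown at 25 °C; 0% = DMSO wells with yeast and 100% = wells holding no yeast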
Conditions: S. cerevisiae tim10-1 ts strain growth, BacTiter-Glo, 24 h; at 20 µM; active compounds read high

Structure (SMILES) | inhibition
Cc1c(C)n(Cc2ccc(Cl)cc2)c2ccc(C(=O)NCCCN3CCOCC3)cc12 | 5.97%
CCOc1ccc(NC(=O)c2ccccc2NS(C)(=O)=O)cc1 | -4.15%
O=C1Oc2ccccc2C(=O)/C1=C/c1ccccc1O | 62.2% (active)
CCCc1cc(=O)[nH]c(SCC(=O)Nc2sc3c(c2C#N)CCCC3)n1 | 6.17%
Cc1nn(-c2ccccc2)c2c1C(c1ccc(F)cc1)C(C#N)=C(N)O2 (stereo not given) | 24%
COc1ccc(Cl)cc1NC(=O)Cn1nc(-c2ccc(C)cc2)n(C)c1=S | 2.15%
CCC1(CC)Cc2ccccc2-c2nc3ccccc3c(=O)n21 | 16.4%
N/C(Cc1ccc([N+](=O)[O-])cc1)=N\OC(=O)C1CCCCC1 | 61.6% (active)
Cc1ccc(C(=O)NC23CC4CC(CC(C4)C2)C3)c(Cl)c1 | -11.9%
CC1CCc2sc3nc(N4CCN(CCO)CC4)n4ncnc4c3c2C1 (stereo not given) | 40.6% (active)
COc1ccc2nc(NC(=O)[C@@H]3CCCN3C(=O)c3cccs3)sc2c1 | 45.4% (active)
CC(=NCc1ccc2c(c1)OCO2)C1=C(O)c2ccccc2C1=O | 61.2% (active)
CCc1nnc(NC(=O)CSc2nnc(-c3ccncc3)n2Cc2ccccc2)s1 | 10.1%
COC(=O)c1c(NC(=O)C(=O)N2CCCCC2)sc2c1CC(C)(C)OC2 | 8.07%
Cc1ccc(S/C(=N\S(=O)(=O)c2ccc(Cl)cc2)c2ccccc2)cc1 | 41.3% (active)
O=C1COc2ccc(C(=O)COC(=O)c3cccnc3Cl)cc2N1 | -6.62%
CC(C)(C)n1c(=O)[nH]c2c(c1=O)CCC2 | -3.65%
COc1ccc(C2(CNC(=O)C(c3ccccc3)c3ccccc3)CCOCC2)cc1OC | 15.2%
Fc1ccccc1OCCSc1nc2ccccc2o1 | 27.5%
O=C(Nc1ccc(-n2cccn2)cc1)C1CCN(Cc2ccsc2)CC1 | -13.1%

Structure (SMILES) | inhibition
COc1ccc(/C=C2/SC(=O)N(CCCCCC(=O)Nc3ccccc3C(=O)O)C2=S)cc1 | 40% (active)
O=C(C1CCCO1)N(c1ccc(F)cc1)C1C=CS(=O)(=O)C1 (stereo not given) | 5.92%
CC1(c2nnc(-c3ccncc3)o2)CC(c2cccnc2)=NO1 (stereo not given) | -5.58%
COc1cccc(-c2nn(C)c3sc(C(=O)N4CCN(c5ccccc5)CC4)cc23)c1 | 24.7%
COc1cccc(/C=C/C(=O)OCC(=O)N2CCN(c3ccccc3)CC2)c1 | 17.4%
COc1cc(N2C(=O)CSC2=S)cc(OC)c1OC | -10%
Cc1cccc(NC(=S)N2CCC(c3nc4ccccc4s3)CC2)c1 | 47% (active)
NC(=O)c1sc2nc3c(c(-c4ccccc4)c2c1N)CCC3 | 41.3% (active)
CCOc1ccc(NC(=O)[C@H](C)NC(=O)C2CC(=O)N(c3ccc(OC)cc3)C2)cc1 (stereo not given in full) | -6.36%
COc1ccc(-n2c(=S)[nH]c3sc4c(c3c2=O)CCc2ccccc2-4)cc1 | 6.58%
O=S(=O)(O)CCN1CCOCC1 | 6.54%
Cc1ccc(C(=O)OC2=CC(=O)CC(C)(C)C2)cc1 | 31%
O=C(O)COc1ccc(-c2nccc(-c3cccs3)n2)cc1 | 10.2%
CCN(CC(=O)NCc1ccco1)S(=O)(=O)c1ccc(F)cc1 | -17.2%
CC(=O)c1cc2c(cc1NC(=O)Cn1nc(-c3ccc(F)cc3)ccc1=O)OCO2 | 16.5%
CC1=C(C(N)=O)C(c2ccc(Br)cc2)n2ncnc2N1 (stereo not given) | 10.7%
O=C(N/N=C/c1ccc([N+](=O)[O-])cc1)C(=O)N1CCCC1 | 17.3%
COc1ccc(/C=C2\SC(=S)N(CCC(=O)Nc3cccc(C(=O)O)c3)C2=O)cc1OC | 21.8%
O=C(NC1(C(F)(F)F)NC(=O)N(Cc2cccnc2)C1=O)c1ccccc1Cl (stereo not given) | 9.72%
Cc1oc(C(N)=O)cc1COc1ccc(C(N)=O)cc1 | -9.15%

Structure (SMILES) | inhibition
Cc1cccc(NC(=O)c2nc(S(=O)(=O)Cc3ccccc3)ncc2Cl)c1 | 23.9%
CCOC(=O)/C=C/CN(C(=O)OC(C)(C)C)S(=O)(=O)N1CC=CC1 | 17.9%
C[C@H](CO)N1C[C@H](C)[C@@H](CN(C)S(=O)(=O)c2ccc(F)cc2)Oc2c(NC(=O)Nc3ccccc3)cccc2C1=O | -4.64%
O=c1nc(N2CCOCC2)nc2n1CCO2 | -13.4%
Cc1cc(C)nc(S/C=C/C(=O)c2ccccc2)n1 | 62.9% (active)
O=C(O)c1cccnc1NC1CCCC1 | -10.6%
CC(=O)Nc1nc2ccccc2n1Cc1ccc(C)cc1 | 19%
CC(C)N(C(=O)Cn1cc(S(=O)(=O)CC(=O)N2CCOCC2)c2ccccc21)C(C)C | -3.3%
Cc1ccc(C(C[N+](=O)[O-])c2c(C)cc3ccccn23)cc1 (stereo not given) | 41.6% (active)
O=C(c1ccccc1)N1CCC(CC2CC(c3ccc(Cl)cc3)=NO2)(C(=O)NCC2CCCCC2)CC1 (stereo not given) | 41.2% (active)
CN(C)C(=O)c1ccc(NC(=O)c2ccccc2-c2ccccc2)cc1 | 3.15%
COC(=O)c1c(-c2ccsc2)oc2ccc(-c3cc(OC)c(OC)c(OC)c3)cc12 | 28.1%
COc1cccc(CNc2nc(C(F)(F)F)nc3ccccc23)c1 | 39.2%
O=S(=O)(Nc1ccc(O)c2ccccc12)c1ccc(OC(F)(F)F)cc1 | 42.5% (active)
CCCc1[nH]nc2c1C(c1ccc(OC(=O)c3ccco3)cc1)C(C#N)=C(N)O2 (stereo not given) | 8.03%
COc1ccc(CCC(=O)c2ccc(OC)cc2)cc1 | 5.98%
CCCCNCc1ccc(SC)cc1 | -1.78%
ONC(=Nc1ccccc1)c1ccccc1Cl | 18.6%
CC(=O)c1ccc(NC(=O)c2ccc3c(Cl)c4c(nc3c2)CCCC4)cc1 | 13.3%
Cc1ccc(C(=O)NNC(=O)CSc2nnc3ccccn23)cc1 | 4.3%
